Laboratory results as given in article PMC11062922 (Nature Chemical Biology, 2023).
Where two headings read alike, the source gives them in different places.

Columns and labels:
Set-up in all cases: species or system human, MV4-11 + K-562 + COLO205 + SK-N-BE2 + OVCAR-8
CSNK1D = settings: read-out: apparent Kd, compound concentrations: 100 nM and 1000 nM (sheet 'Samples'), n = 1
CSNK1E = settings: read-out: apparent Kd, compound concentrations: 100 nM and 1000 nM (sheet 'Samples'), n = 1
MAPK10 = settings: read-out: apparent Kd, compound concentrations: 100 nM and 1000 nM (sheet 'Samples'), n = 1
MAPK14 = settings: read-out: apparent Kd, compound concentrations: 100 nM and 1000 nM (sheet 'Samples'), n = 1
MAPK9 = settings: read-out: apparent Kd, compound concentrations: 100 nM and 1000 nM (sheet 'Samples'), n = 1
MAPKAPK2 = settings: read-out: apparent Kd, compound concentrations: 100 nM and 1000 nM (sheet 'Samples'), n = 1
MERTK = settings: read-out: apparent Kd; compound concentrations: 100 nM and 1000 nM (sheet 'Samples'), CATDS: 0.12955803655980599; n = 1
PIK3CD = settings: read-out: apparent Kd, compound concentrations: 100 nM and 1000 nM (sheet 'Samples'), n = 1
CSNK1A1 = settings: read-out: apparent Kd, compound concentrations: 100 nM and 1000 nM (sheet 'Samples'), n = 1
FLT3 = settings: read-out: apparent Kd; compound concentrations: 100 nM and 1000 nM (sheet 'Samples'), CATDS: 0.137141810176551; n = 1
MAP2K1 = settings: read-out: apparent Kd; compound concentrations: 100 nM and 1000 nM (sheet 'Samples'), CATDS: 0.12402883868582899; n = 1
MAP3K12 = settings: read-out: apparent Kd; compound concentrations: 100 nM and 1000 nM (sheet 'Samples'), CATDS: 0.14214405219183901; n = 1
PIK3C2A = settings: read-out: apparent Kd; compound concentrations: 100 nM and 1000 nM (sheet 'Samples'), CATDS: 0.1177028048525; n = 1
PLK1 = settings: read-out: apparent Kd; compound concentrations: 100 nM and 1000 nM (sheet 'Samples'), CATDS: 0.134584248305568; n = 1
DDR1 = settings: read-out: apparent Kd; compound concentrations: 100 nM and 1000 nM (sheet 'Samples'), CATDS: 5.0291994189884899E-2; n = 1
DDR2 = settings: read-out: apparent Kd; compound concentrations: 100 nM and 1000 nM (sheet 'Samples'), CATDS: 3.5910243594836001E-2; n = 1
GAK = settings: read-out: apparent Kd; compound concentrations: 100 nM and 1000 nM (sheet 'Samples'), CATDS: 5.4860090777902201E-2; n = 1
MAPK11 = settings: read-out: apparent Kd; compound concentrations: 100 nM and 1000 nM (sheet 'Samples'), CATDS: 3.4840518040238501E-2; n = 1
MAPK8 = settings: read-out: apparent Kd; compound concentrations: 100 nM and 1000 nM (sheet 'Samples'), CATDS: 4.6835981276276903E-2; n = 1
PIK3CA = settings: read-out: apparent Kd; compound concentrations: 100 nM and 1000 nM (sheet 'Samples'), CATDS: 4.2523993136959801E-2; n = 1
PRKD2 = settings: read-out: apparent Kd; compound concentrations: 100 nM and 1000 nM (sheet 'Samples'), CATDS: 3.2417406243743098E-2; n = 1
PRKD3 = settings: read-out: apparent Kd; compound concentrations: 100 nM and 1000 nM (sheet 'Samples'), CATDS: 3.0540590804978299E-2; n = 1
RIPK2 = settings: read-out: apparent Kd; compound concentrations: 100 nM and 1000 nM (sheet 'Samples'), CATDS: 3.5796504024636501E-2; n = 1
TNIK = settings: read-out: apparent Kd; compound concentrations: 100 nM and 1000 nM (sheet 'Samples'), CATDS: 3.1361492555590703E-2; n = 1

SMILES: Fc1ccc(-c2ncn(CCCN3CCOCC3)c2-c2ccncc2)cc1 [SB-210313]
- potency estimated from few doses (CSNK1D; CATDS: 0.19836678982407999): 1230 nM
- potency estimated from few doses (CSNK1E; CATDS: 0.16080040098047499): 2020 nM
- potency estimated from few doses (MAPK10; CATDS: 0.188105641093985): 1380 nM
- potency estimated from few doses (MAPK14; CATDS: 0.26893269490410898): 706 nM
- potency estimated from few doses (MAPK9; CATDS: 0.212522711291111): 1070 nM

SMILES: CCc1cccc(NC(=O)Nc2ccc(Oc3ccc4nc(NC(=O)OC)[nH]c4c3)cc2)c1 [GW673715X]
- potency estimated from few doses (CSNK1D; CATDS: 0.27728092810056698): 739 nM
- potency estimated from few doses (CSNK1E; CATDS: 0.214439081495093): 1270 nM
- potency estimated from few doses (MAPK14; CATDS: 0.234253056752116): 1030 nM
- potency estimated from few doses (MAPKAPK2; CATDS: 0.28890607877709801): 685 nM

SMILES: COc1nccc(-c2c(-c3ccc(F)cc3)ncn2CCCN2CCOCC2)n1 [SB-282852]
- potency estimated from few doses (CSNK1D; CATDS: 0.15826837082796799): 746 nM
- potency estimated from few doses (CSNK1E; CATDS: 0.12159851027947199): 1580 nM
- potency estimated from few doses (MAPK14; CATDS: 0.160477931801707): 722 nM
- potency estimated from few doses (MAPKAPK2; CATDS: 0.19368451795267799): 478 nM
- potency estimated from few doses (MERTK): 1280 nM
- potency estimated from few doses (PIK3CD; CATDS: 0.42646415805735): 128 nM

SMILES: CC(C)(C)n1cnc2c(N)ncnc21 [SKF-97359]
- potency estimated from few doses (CSNK1A1; CATDS: 0.118789019342549): 1870 nM
- potency estimated from few doses (CSNK1D; CATDS: 0.12511674231417799): 1680 nM
- potency estimated from few doses (CSNK1E; CATDS: 0.10783492256042899): 2330 nM
- potency estimated from few doses (FLT3): 1410 nM
- potency estimated from few doses (MAP2K1): 1710 nM
- potency estimated from few doses (MAP3K12): 1320 nM
- potency estimated from few doses (PIK3C2A): 1910 nM
- potency estimated from few doses (PLK1): 1460 nM

SMILES: CCNc1nccc(-c2c(-c3ccc(F)cc3)ncn2C2CCN(C)CC2)n1 [SB-226605]
- potency estimated from few doses (CSNK1A1; CATDS: 6.4218500177313606E-2): 54.1 nM
- potency estimated from few doses (CSNK1D; CATDS: 0.15961937746466701): 6.16 nM
- potency estimated from few doses (CSNK1E; CATDS: 8.6582359742075399E-2): 24.7 nM
- potency estimated from few doses (DDR1): 116 nM
- potency estimated from few doses (DDR2): 495 nM
- potency estimated from few doses (GAK): 87 nM
- potency estimated from few doses (MAPK10; CATDS: 6.8740436071955194E-2): 44.8 nM
- potency estimated from few doses (MAPK11): 589 nM
- potency estimated from few doses (MAPK14; CATDS: 0.16984831376033699): 5.38 nM
- potency estimated from few doses (MAPK8): 150 nM
- potency estimated from few doses (MAPK9; CATDS: 9.88487925087526E-2): 18 nM
- potency estimated from few doses (MAPKAPK2; CATDS: 7.0385751931635404E-2): 42 nM
- potency estimated from few doses (PIK3CA): 220 nM
- potency estimated from few doses (PIK3CD; CATDS: 5.28736711934766E-2): 98.1 nM
- potency estimated from few doses (PRKD2): 939 nM
- potency estimated from few doses (PRKD3): 1520 nM
- potency estimated from few doses (RIPK2): 504 nM
- potency estimated from few doses (TNIK): 1210 nM
